According to PubChem BioAssay (NCI):
Values joined by “and” are separate entries in the source; they are usually repeats but may differ in a detail not shown here. Identical values can stand only once. Compounds without any hit were thinned out: in the full panel of roughly 79,000, 15% have a hit. Unmarked numbers belong to inactive results. No stated cut-off is given here; in the data, active means growth inhibition above about 70%; inactive means the rest.

Test: NCI Yeast Anticancer Drug Screen. Data for the bub3 strain (AID 167)
Settings: S. cerevisiae bub3 mutant strain, at 50.0 µM, hits give high values
Outline: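 Mutant yeast screening strain plus compound; vehicle-treated cultures serve as the 0% inhibition reference.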
Compound CNC(=O)Oc1cc(OC)ccc1C(=O)c1ccccc1 has a growth inhibition of 5.35%. In the case of O=P(Oc1ccccc1)(Oc1ccccc1)C(O)C(Cl)(Cl)Cl (stereo not given), the growth inhibition was 4%. In the case of Cc1cc(N(CCCl)CCCl)ccc1C=Nc1ccc(F)cc1[N+](=O)[O-], the growth inhibition was -8.45%. Work on CSP(=S)(SC)SC yielded a growth inhibition of -7.95%. O=C(Nc1ccccc1Cl)OCC(Cl)(Cl)Cl showed a growth inhibition of 19.8%. O=C(Cc1ccccc1)Oc1ccc2c(-c3ccccc3)c(C(=O)Nc3ccc(Cl)cc3)c(=O)oc2c1 showed a growth inhibition of -23.4%. Work on Cc1cccc(OCC2=NCCN2)c1C yielded a growth inhibition of -4.55%. For COCC1OC(OC2C3=C(C(C)C)CCC3(C)/C=C3\C(CCC3(O)COC)C(C)C2O)C(O)C2OC3OC12OC3(C)C1CO1 (stereo not given), the growth inhibition was 31.6%. In the case of COc1ccc2c(c1OC)CC(N)C2O (stereo not given), the growth inhibition was 15.2%. O=C(Cl)C1CCC1 gave a growth inhibition of -7%. With Cc1cc(C)cc(C(O)(C(=O)O)c2ccccc2)c1 (stereo not given) the growth inhibition was -5.9%. Compound COC1=CC(=Nc2ccc(N(CCCl)CCCl)cc2)C=CC1=O has a growth inhibition of 15.1%. Work on O=c1[nH]c(=S)[nH]c(O)c1/C=C1\C=CC=N1 yielded a growth inhibition of 3.3%. CCCNC(Cc1ccccc1)c1ccccc1 (stereo not given) gave a growth inhibition of -0.7%. O=C([O-])CN(CCN(CC(=O)[O-])CC(=O)O)CC(=O)O.[Fe+5].[Na+] gave a growth inhibition of -2.85%. Work on CC1COC(Nc2cccc3c2CCCC3)=N1 (stereo not given) yielded a growth inhibition of -8.1%. In the case of CCCCC[N+]1=Cc2cc(O)c(O)cc2CC1, the growth inhibition was -12.4%. In the case of Cc1cccc2c(=O)c([Se]c3coc4c(C)cccc4c3=O)coc12, the growth inhibition was -13.2%. With CCC(C)C(CC)C(=O)NC(N)=O (stereo not given) the growth inhibition was 8.5%. Compound C[N+](C)(C)Cc1ccc2ccccc2c1Br has a growth inhibition of 0.2%. For CCCCCCC(=O)O[C@H]1CC[C@H]2[C@@H]3CCC4C/C(=N/NC(=O)c5cccc6c(=O)c7ccccc7[nH]c56)C=C(C)[C@]4(C)[C@H]3CC[C@]12C (stereo not given in full), the growth inhibition was 8.45%. Work on CCC1(CC)COP(=S)(S)OC1 yielded a growth inhibition of -3.5%. In the case of CCOP(O)(=S)OCC, the growth inhibition was -15.8% and -14.5% and -14%. For CC(N)C(O)c1ccc(O)cc1 (stereo not given), the growth inhibition was -39.2%. With CC(=O)N1CCCN(C)/C1=N/[N+](=O)[O-] the growth inhibition was -15.4%. Compound CC(C)(NC1=NCCO1)c1ccccc1 has a growth inhibition of -13.7%. ClCc1cccc2ccccc12 gave a growth inhibition of -7.6%. With Cc1cccc(C)c1N the growth inhibition was 1.7%. CCNC(=O)C(C)Br (stereo not given) gave a growth inhibition of 6.5%. COC1OC2COC(c3ccccc3)OC2C2N=C(N)N([N+](=O)[O-])C12OS(C)(=O)=O (stereo not given) gave a growth inhibition of -3.6%. Compound Oc1c(Cl)cc(Cl)cc1C1N(Cc2ccc(N(CCCl)CCCl)cc2)CCCN1Cc1ccc(N(CCCl)CCCl)cc1 has a growth inhibition of 3.7%. With CN(CCOC(=O)c1ccc(Br)cc1)[N+](=O)[O-] the growth inhibition was 38.9%. O=[Te]=O showed a growth inhibition of 5.55%. CC(C)CC1N=C(NN=C2CCCCC2)SP1(=O)NNc1ncccn1 (stereo not given) gave a growth inhibition of 0.4%. With Cc1[nH]c2cc([N+](=O)[O-])ccc2c1[N+](=O)[O-] the growth inhibition was -4.65% and -4.55%. Compound CCCCNCCc1cccnc1 has a growth inhibition of 0.8%. For C/C=C(\CC)C1(CCC)C(=O)NC(=O)NC1=O, the growth inhibition was 1.35% and -0.4%. CN1CCC2=C(c3ccccc3)c3ccccc3C2C1 (stereo not given) gave a growth inhibition of 3.8%. In the case of O=c1oc2cc(O)ccc2c(O)c1C(c1ccccn1)c1c(O)c2ccc(O)cc2oc1=O, the growth inhibition was -17.4%. Work on NC(CCl)=NC1CN2CCC1CC2 (stereo not given) yielded a growth inhibition of -32.1%.

Test: NCI Yeast Anticancer Drug Screen. Data for the mlh1 rad18 strain (AID 175)
Settings: S. cerevisiae mlh1 rad18 strain growth inhibition; at 50.0 µM; hits give high values
Outline: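 Vehicle-treated cultures served as the reference for growth inhibition in a yeast strain carrying DNA damage repair alterations exposed to each compound.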
CNC(=O)Oc1cc(OC)ccc1C(=O)c1ccccc1 showed a growth inhibition of 47%. With O=P(Oc1ccccc1)(Oc1ccccc1)C(O)C(Cl)(Cl)Cl (stereo not given) the growth inhibition was 5.45%. Compound Cc1cc(N(CCCl)CCCl)ccc1C=Nc1ccc(F)cc1[N+](=O)[O-] has a growth inhibition of 18.7%. With CSP(=S)(SC)SC the growth inhibition was -15.8%. With O=C(Nc1ccccc1Cl)OCC(Cl)(Cl)Cl the growth inhibition was -11.2%. With O=C(Cc1ccccc1)Oc1ccc2c(-c3ccccc3)c(C(=O)Nc3ccc(Cl)cc3)c(=O)oc2c1 the growth inhibition was 12.8%. Cc1cccc(OCC2=NCCN2)c1C gave a growth inhibition of -25.6%. For COCC1OC(OC2C3=C(C(C)C)CCC3(C)/C=C3\C(CCC3(O)COC)C(C)C2O)C(O)C2OC3OC12OC3(C)C1CO1 (stereo not given), the growth inhibition was -78%. For COc1ccc2c(c1OC)CC(N)C2O (stereo not given), the growth inhibition was 3.25%. O=C(Cl)C1CCC1 gave a growth inhibition of 16.1%. Work on Cc1cc(C)cc(C(O)(C(=O)O)c2ccccc2)c1 (stereo not given) yielded a growth inhibition of -4.9%. COC1=CC(=Nc2ccc(N(CCCl)CCCl)cc2)C=CC1=O gave a growth inhibition of 28.6%. O=c1[nH]c(=S)[nH]c(O)c1/C=C1\C=CC=N1 showed a growth inhibition of -14.1%. Work on CCCNC(Cc1ccccc1)c1ccccc1 (stereo not given) yielded a growth inhibition of -1%. With O=C([O-])CN(CCN(CC(=O)[O-])CC(=O)O)CC(=O)O.[Fe+5].[Na+] the growth inhibition was -8.4%. In the case of CC1COC(Nc2cccc3c2CCCC3)=N1 (stereo not given), the growth inhibition was 3%. CCCCC[N+]1=Cc2cc(O)c(O)cc2CC1 showed a growth inhibition of -21.7%. In the case of Cc1cccc2c(=O)c([Se]c3coc4c(C)cccc4c3=O)coc12, the growth inhibition was -30.1%. For CCC(C)C(CC)C(=O)NC(N)=O (stereo not given), the growth inhibition was 0.95%. Compound C[N+](C)(C)Cc1ccc2ccccc2c1Br has a growth inhibition of 20.6%. With CCCCCCC(=O)O[C@H]1CC[C@H]2[C@@H]3CCC4C/C(=N/NC(=O)c5cccc6c(=O)c7ccccc7[nH]c56)C=C(C)[C@]4(C)[C@H]3CC[C@]12C (stereo not given in full) the growth inhibition was -55.3%. CCC1(CC)COP(=S)(S)OC1 gave a growth inhibition of -3.2%. For CCOP(O)(=S)OCC, the growth inhibition was 17% and 18.8% and 3.2%. CC(N)C(O)c1ccc(O)cc1 (stereo not given) showed a growth inhibition of -44%. CC(=O)N1CCCN(C)/C1=N/[N+](=O)[O-] gave a growth inhibition of -13.9%. With CC(C)(NC1=NCCO1)c1ccccc1 the growth inhibition was 62%. Compound ClCc1cccc2ccccc12 has a growth inhibition of -39%. Compound Cc1cccc(C)c1N has a growth inhibition of 16.8%. For CCNC(=O)C(C)Br (stereo not given), the growth inhibition was 23.9%. COC1OC2COC(c3ccccc3)OC2C2N=C(N)N([N+](=O)[O-])C12OS(C)(=O)=O (stereo not given) gave a growth inhibition of 3.75%. Compound Oc1c(Cl)cc(Cl)cc1C1N(Cc2ccc(N(CCCl)CCCl)cc2)CCCN1Cc1ccc(N(CCCl)CCCl)cc1 has a growth inhibition of 41.5%. With CN(CCOC(=O)c1ccc(Br)cc1)[N+](=O)[O-] the growth inhibition was 22.9%. Compound O=[Te]=O has a growth inhibition of 11.4%. CC(C)CC1N=C(NN=C2CCCCC2)SP1(=O)NNc1ncccn1 (stereo not given) showed a growth inhibition of -0.1%. With Cc1[nH]c2cc([N+](=O)[O-])ccc2c1[N+](=O)[O-] the growth inhibition was 59% and 41.8%. Work on CCCCNCCc1cccnc1 yielded a growth inhibition of 15.9%. With C/C=C(\CC)C1(CCC)C(=O)NC(=O)NC1=O the growth inhibition was 7.75% and -3.65%. In the case of CN1CCC2=C(c3ccccc3)c3ccccc3C2C1 (stereo not given), the growth inhibition was 3.55%. O=c1oc2cc(O)ccc2c(O)c1C(c1ccccn1)c1c(O)c2ccc(O)cc2oc1=O showed a growth inhibition of -52%. NC(CCl)=NC1CN2CCC1CC2 (stereo not given) gave a growth inhibition of -7.15%.
